About 270 (0.075%) of roughly 360,000 compounds were called active. Calls come from the whole dose curve; as a rule, active = well fitted activation curve with a large enough effect; inconclusive = small, poorly fitted or top-dose-only effect; inactive = no such curve, though single readings can be large or run the other way. What follows is part of a selection rich in actives, with near analogues and random picks from the rest.
Potency is the fitted concentration of half-maximal effect.

In this experiment the target is Rap guanine nucleotide exchange factor 3 (Homo sapiens) (UniProt O95398). In words: qHTS for Agonist of cAMP-regulated guanine nucleotide exchange factor 3 (EPAC1): primary screen. Note: nearly all actives have a fitted effect of over 60% in size. Particulars: biochemical assay; series mostly up to 154 µM; activation: at the top concentration. From the text: In multi-cellular eukaryotic organisms, the effects of cAMP are transduced by two ubiquitously-expressed intracellular cAMP receptors, the classic protein kinase A/cAMP-dependent protein kinase (PKA/cAPK) and the more recently discovered exchange protein directly activated by cAMP/cAMP-regulated guanine nucleotide exchange factor (EPAC/cAMP-GEF). Both PKA and EPAC are ubiquitously expressed in all tissues, and an increase in intracellular cAMP levels will lead to the activation of both PKA and EPAC. Therefore, careful dissections of the individual role and relative contribution of EPAC and PKA within the overall cAMP signaling in various model systems are critical for further elucidating the mechanism of cAMP signaling. To date no EPAC-specific antagonists and agonist, as well as isoform-specific agonists have been reported, and developing EPAC-specific pharmacological probes to determine the physiological functions that EPAC play in the overall cAMP-mediated signaling remains a major challenge within the research field. Furthermore, identified regulators of EPAC may lead to new mechanism-based therapeutic strategies specifically targeting the EPAC / cAMP-signaling components as EPAC has been implicated to play important roles in major human pathological conditions such as diabetes, heart disease, and cancer.
Rap guanine nucleotide exchange factor 3 (Homo sapiens), sequence (O95398 whole entry, looked up): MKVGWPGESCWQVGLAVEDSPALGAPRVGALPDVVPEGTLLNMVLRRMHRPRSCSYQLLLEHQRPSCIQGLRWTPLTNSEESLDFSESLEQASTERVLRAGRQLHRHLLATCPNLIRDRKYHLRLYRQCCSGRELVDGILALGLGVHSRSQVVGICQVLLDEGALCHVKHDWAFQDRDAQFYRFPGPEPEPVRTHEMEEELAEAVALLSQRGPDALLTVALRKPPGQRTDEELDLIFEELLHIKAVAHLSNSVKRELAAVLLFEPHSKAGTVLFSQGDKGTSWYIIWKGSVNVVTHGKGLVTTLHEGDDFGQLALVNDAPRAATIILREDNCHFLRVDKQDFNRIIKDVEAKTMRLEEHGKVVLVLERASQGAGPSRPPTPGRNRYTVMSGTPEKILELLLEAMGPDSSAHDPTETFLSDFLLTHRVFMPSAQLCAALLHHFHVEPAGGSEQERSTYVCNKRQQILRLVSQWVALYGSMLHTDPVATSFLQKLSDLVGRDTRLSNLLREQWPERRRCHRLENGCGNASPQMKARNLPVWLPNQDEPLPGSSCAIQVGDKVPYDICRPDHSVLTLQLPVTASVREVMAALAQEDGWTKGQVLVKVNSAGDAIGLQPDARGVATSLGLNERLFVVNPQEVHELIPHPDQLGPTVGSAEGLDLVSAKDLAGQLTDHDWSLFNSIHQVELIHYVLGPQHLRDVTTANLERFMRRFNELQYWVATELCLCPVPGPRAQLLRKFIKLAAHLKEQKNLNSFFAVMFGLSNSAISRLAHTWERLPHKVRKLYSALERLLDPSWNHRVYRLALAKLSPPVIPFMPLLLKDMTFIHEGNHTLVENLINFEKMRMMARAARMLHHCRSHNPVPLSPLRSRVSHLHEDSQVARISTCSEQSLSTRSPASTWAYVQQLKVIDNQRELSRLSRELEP
This qHTS will be used to screen the Molecular Libraries Small Molecule Repository (MLSMR) as a concentration-titration series using the NCGC unique quantitative screening (qHTS) platform to find activators for EPAC1. In addition, this assay will also be used as a counterscreen for the EPAC2 qHTS. This fluorescent based assay is developed and validated for EPAC1 that measures exchange using EPAC effector Rap1 complex with BODIPY-GDP, a GDP analog with a tethered fluorophores. Activators are identified by monitoring the change in fluorescence signal as the exchanged free BODIPY-GDP has a reduced fluorescence compared to Rap1-bound BODIPY-GDP. Increase in signal (activation) is the desired outcome for the EPAC1 agonist while no activity in this assay is desired for the EPAC2 agonist counterscreen.
[1] de Rooij, J., Zwartkruis, F. J., Verheijen, M. H., Cool, R. H., Nijman, S. M., Wittinghofer, A., and Bos, J.L. (1998) Nature 396, 474-477
NIH Chemical Genomics Center [NCGC]
NIH Molecular Libraries Probe Centers Network [MLPCN]
Assay Submitter (PI): Xiaodong Cheng, The University of Texas Medical Branch
Briefly, three uL of reagents (100 nM EPAC1, 250 nM RAP1B-BODIPY-GDP, 50 uM GDP) were dispensed into a 1536-well Greiner black solid-bottom medium binding assay plate. Controls and test compounds (23 nL) were transferred to the plate via a Kalypsys pin tool equipped with a 1536-pin array. The plates were centrifuged at 1,000 rpm for 15 seconds followed by 5 minute incubation at room temperature. The assay plates were read at 5 minute intervals for 30 minutes in the ViewLux plate reader using 480nm excitation and 540nm emission filters. The results were normalized to the agonist positive control of 6.5 mM cAMP.
Background: In qHTS, concentration-response curves come from the screen itself.
With `O=C(COc1ccc2ccccc2c1)N1CCN(C(=O)c2cccs2)CC1`, the “activation” value is -6.98% (inactive).

On to `Cc1ccc2c(CSc3nncs3)cc(=O)oc2c1`, for which the “activation” value was -3.69% (inactive).

For the compound `NC(=O)C1CCN(C(=O)c2ccc(-c3ccccc3)cc2)CC1`, the “activation” value was -6.39% (inactive).

Take `CNC(=O)C1CC(=O)N(c2ccc(OCC(=O)Nc3ccccc3C)cc2)C1` (stereo unspecified): the “activation” value is 8.26% (inactive).

In the case of `Cc1cc(NC(=O)CN2C(=O)NC(C)(CCc3ccccc3)C2=O)no1` (stereo unspecified), the “activation” value was 3.5% (inactive).

Consider `COc1ccc(N2CCN(C(=O)CN3C(=O)COc4ccccc43)CC2)cc1`, for which the “activation” value is 6.42% (inactive).

As for `COc1cccc(N2CC(NC(=O)c3ccc4ccccc4c3)CC2=O)c1` (stereo unspecified), the “activation” value is -10.4% (inactive).

In the case of `Cc1ccc(NC(=O)CN(C)C(=O)COC(=O)c2nccnc2N)cc1`, the “activation” value is -4.92% (inactive).

Consider `O=C(C[C@H]1CC[C@H]2[C@@H](COC[C@H](O)CN2C(=O)c2ccccn2)O1)N1CCN(c2ccccc2)CC1`, for which the “activation” value was -8.67% (inactive).

`CCOc1ccc(S(=O)(=O)N/N=C(\C)c2ccc(Cl)c(Cl)c2Cl)cc1`: the “activation” value is -2.38% (inactive).

Regarding `O=C(CCN1C(=O)c2ccncc2C1=O)Nc1cc(F)ccc1F`, the “activation” value was -22% (inactive).

On to `O=C(NCCC1CCCCN1S(=O)(=O)c1ccccc1)C(=O)NCC1CCCO1` (stereo unspecified), for which the “activation” value was -5.17% (inactive).

Turning to `O=C(c1ccc(CS(=O)Cc2ccccc2Cl)o1)N1CCN(c2ccccc2)CC1` (stereo unspecified), the “activation” value is 11% (inactive).

For the compound `Cc1cc([N+](=O)[O-])nn1CC(=O)Nc1ccc(Cc2ccncc2)cc1`, the “activation” value is -0.234% (inactive).

Turning to `O=C(CSc1nnc(-c2ccncc2)o1)NCc1ccc(Cl)cc1`, the “activation” value was 13.5% (inactive).

`CCN(CC)c1ccc2oc(=O)c(C)nc2c1`: the Potency was 100 µM (active).

Take `O=C1CC2(CC(c3ccc(Cl)cc3)=NO2)C(=O)N1c1ccccc1` (stereo unspecified): the “activation” value is 1.17% (inactive).

Regarding `CC1CCN(c2ccc3c(c2)S(=O)(=O)c2cc(C(=O)O)ccc2C3=O)CC1`, the “activation” value is -0.73% (inactive).

With `Cc1cccc(-c2nc(CS(=O)CC(=O)NC(C)CCc3ccccc3)c(C)o2)c1` (stereo unspecified), the “activation” value was 4.27% (inactive).

Consider `COC(=O)CN(c1cccc(C(C)=O)c1)S(C)(=O)=O`, for which the “activation” value was 2.68% (inactive).

`O=C(O)Cc1csc(NC(=O)CSc2nnnn2-c2ccc(O)cc2)n1`: the “activation” value was -13.7% (inactive).

For `CCOC(=O)C1CCN(C(=O)CSc2cc(=O)n(C)c3ccccc23)CC1`, the “activation” value is 0% (inactive).

For `CC(C)Cc1ccc(S(=O)(=O)N2CCN(C(=O)c3ccco3)CC2)cc1`, the “activation” value was -8.05% (inactive).

`Cc1ccccc1Cn1c2ccccc2c2cnn(CC(=O)NCc3ccco3)c(=O)c21`: the “activation” value was -17.4% (inactive).

For the compound `CCc1c(O)nc(SCC(=O)N2CCCCC2)n(-c2ccccc2C)c1=O`, the “activation” value is 7.38% (inactive).

Turning to `O=C(NC(=S)Nc1ccc(Br)cc1F)C1CCCCC1`, the “activation” value was 7.55% (inactive).

As to `COc1ccc(NC(=O)C2CCC(CNS(=O)(=O)c3csc(C(N)=O)c3)CC2)cc1OC` (stereo unspecified), the “activation” value is -7.96% (inactive).

For the compound `NC(=O)C1CCN(C(=O)COc2ccc3c4c(c(=O)oc3c2)CCC4)CC1`, the “activation” value is 2.5% (inactive).

For the compound `Cc1ccc(Cl)cc1NC(=O)COC(=O)C1CCCCC1`, the “activation” value was -2.39% (inactive).

As for `CCOc1ccc(NC(=O)C2CCN(C(=O)N3CCOc4ccccc43)CC2)cc1`, the “activation” value was -0.584% (inactive).

Turning to `CCC(C)NC(=O)Cn1nc(C(F)(F)F)c2c1CCC2` (stereo unspecified), the “activation” value was -4.09% (inactive).

In the case of `O=C(c1ccccc1)N1CCC(CC2CC(c3ccc(Cl)cc3)=NO2)(C(=O)NCC2CCCCC2)CC1` (stereo unspecified), the “activation” value is 5.56% (inactive).

As for `CS(=O)(=O)/C(C#N)=C/c1cccn1S(=O)(=O)c1ccc([N+](=O)[O-])cc1`, the “activation” value was -9.53% (inactive).

Turning to `Cc1ccsc1C(=O)N[C@@H](C)c1nnc2ccccn12`, the “activation” value is 2.04% (inactive).

Regarding `CC(=O)c1ccc(N2CCN(S(=O)(=O)c3c(C)[nH]c(=O)[nH]c3=O)CC2)cc1`, the “activation” value was 1.54% (inactive).

`Cc1ccc(NS(=O)(=O)c2cn(C)c(=O)n(C)c2=O)c(C)c1`: the “activation” value is -4.61% (inactive).

For `O=C(CN1CCc2ccccc2C1)Nc1cccc(S(=O)(=O)N2CCOCC2)c1`, the “activation” value was -0.384% (inactive).

As to `CCOC(=O)C1CCCN(C(=O)c2sc3nc(C)nc(N4CCOCC4)c3c2C)C1` (stereo unspecified), the “activation” value is 0.4% (inactive).

As for `Cc1ccc(C)c(S(=O)(=O)N2CCCOC2CNC(=O)C(=O)NC2CCCCC2)c1` (stereo unspecified), the “activation” value was -11% (inactive).

Consider `CCc1cccc(CC)c1N1C(=O)CC(Sc2ccccc2N)C1=O` (stereo unspecified), for which the “activation” value is 8.79% (inactive).

On to `O=C1CCCN2N=C(SCC(=O)Nc3ccc(Br)cc3)SC2=N1`, for which the “activation” value is 17.5% (inactive).

As to `CCOC(=O)c1cc(-c2ccc(F)cc2)n(CC(=O)NCc2ccccn2)c1C`, the “activation” value was -10.1% (inactive).

For `CCOC(=O)/C(C#N)=C/c1ccc(N2CCN(Cc3ccccc3)CC2)cc1`, the Potency was 89.1 µM (active).

For the compound `NC(=O)c1ccsc1NC(=O)COC(=O)COc1ccc(C=O)cc1`, the “activation” value is 6.98% (inactive).

For the compound `CC[C@H](C)C(=O)N[C@H]1CCCN1C(=O)/C=C/c1ccccc1`, the “activation” value was 4.71% (inactive).

Take `CCOc1cc(/C=C2/N=C(c3ccc(C(C)(C)C)cc3)OC2=O)cc(Cl)c1OS(C)(=O)=O`: the “activation” value is 4.21% (inactive).

As for `Cc1cc(C)cc(NC(=O)C(c2ccccc2)N2CCN(CC(=O)N3CCCC3)CC2)c1` (stereo unspecified), the “activation” value is 4.7% (inactive).

As for `Cc1ccc(S(=O)(=O)N(C)C)cc1NC(=O)C1Cc2ccccc2CN1C(=O)c1ccco1` (stereo unspecified), the “activation” value is -3.3% (inactive).

For `Cc1ccc(C(=O)OCC(=O)NCc2cc(C)c(O)c(C)c2)cc1S(=O)(=O)N1CCCCC1`, the “activation” value was 9.64% (inactive).

Regarding `COC(=O)[C@@]1(C)[C@H]2C(=O)N(Cc3ccccc3)C(=O)[C@H]2[C@H]2CN=C(SCC3CC3)N21`, the “activation” value is -7.77% (inactive).

Regarding `COc1cccc(-c2ccc3c(c2)S(=O)(=O)c2cccc(C(=O)O)c2C3=O)c1OC`, the “activation” value is 9.43% (inactive).

Take `O=C(Nc1ccccc1Cl)NC1(C(=O)N2CCOCC2)CCCCC1`: the “activation” value is 12.8% (inactive).

Consider `Cn1c(=O)[nH]c(=O)c2c1[nH]c(=S)n2Cc1ccccc1`, for which the “activation” value is -0.212% (inactive).

Regarding `O=C(NCCc1ccco1)C(=O)NCCC1CCCCN1S(=O)(=O)c1ccccc1` (stereo unspecified), the “activation” value is 1.6% (inactive).

In the case of `CCc1c(C)sc(NC(=O)OC)c1C(=O)N1CCOCC1`, the “activation” value is -5.41% (inactive).

With `N#CCCCn1c(O)c(N=NC(=O)C(O)c2ccccc2)c2ccccc21` (stereo unspecified), the “activation” value is 6.57% (inactive).

With `N#C/C(=C\N1CCOCC1)S(=O)(=O)c1ccc(Cl)cc1`, the “activation” value was 4.86% (inactive).

Turning to `C[n+]1ccc(/C=C/c2c[nH]c3ccccc23)cc1`, the Potency was 100 µM (active).

In the case of `O=C(CSc1nnc2c(n1)[nH]c1ccccc12)NC1CCCCC1`, the “activation” value was 5.6% (inactive).

In the case of `CC(C)Oc1ccc(C(=O)NC(C)(C)CO)cc1`, the “activation” value is 8.01% (inactive).

Regarding `COc1ccccc1N1CCN(S(=O)(=O)CCNC(=O)c2ccc(OC(C)C)cc2)CC1`, the “activation” value is 9.05% (inactive).

Regarding `COc1ccc(C(=O)COC(=O)Cn2cnc3c2c(=O)n(C)c(=O)n3C)c(OC)c1`, the “activation” value is 10.1% (inactive).

In the case of `Cc1cc(OCC(=O)N(C)c2c(N)n(Cc3ccccc3)c(=O)[nH]c2=O)c(C(C)C)cc1Cl`, the “activation” value was -0.55% (inactive).

Consider `N#CCCn1ncc2ccccc21`, for which the “activation” value was 14.3% (inactive).

Consider `Cc1cccc(OCC(O)Cn2c(N3CCCCC3)nc3c2c(=O)[nH]c(=O)n3C)c1` (stereo unspecified), for which the “activation” value was -3.51% (inactive).

`CC(C)Cc1nnc(NC(=O)CN2C(=O)NC3(CCCCC3)C2=O)s1`: the “activation” value is 2.71% (inactive).

Values taken from PubChem BioAssay AID720707 (National Center for Advancing Translational Sciences (NCATS), 2013).
